# Several values for one entry are separate records, joined by “and”; a condition that tells them apart may be missing. Equal entries are not always repeated. Inconclusive results are not listed. A call without a number means that no potency is given here. Activity calls are given as the source filed them. Unless noted, the call rests on the fitted dose curve; in most records, active means well fitted curve in the direction sought with a large enough effect; inconclusive means small, poorly fitted or top-dose-only effect, or another doubt; inactive means no such curve, though single readings can be large; an effect the other way counts as inactive or inconclusive.
# Key:
# [1] = qHTS assay for small molecule activators of the p53 signaling pathway (AID 651743; active means well fitted activation curve with a large enough effect in the signal ratio, not every such curve was filed as active; the % refers to the signal ratio; further: potency means the concentration at half of the fitted maximal effect); conditions: HCT-116 p53RE-bla, beta-lactamase FRET ratio, 16 h; activation: stronger effect = higher value
# In short: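 Reporter: beta-lactamase driven by p53 response elements, stably integrated in HCT-116 cells. Cells seeded at 4,000/well, 5 h preincubation, compound (DMSO) 16 h at 37 C; B/G FRET substrate 2 h RT; fluorescence intensity read.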
# [2] = qHTS assay for small molecule activators of the nuclear factor-kappa B (NF-kB) signaling pathway (AID 651749; active means well fitted activation curve with a large enough effect in the signal ratio; the % refers to the signal ratio); conditions: NF-kB-bla ME-180 cells, beta-lactamase FRET ratio, 16 h; stronger effect = higher value
# In short: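 NF-kB-bla ME-180 cells, 2,000/well; 23 nL compound or DMSO pinned; 16 hr, 37C/5% CO2; beta-lactamase FRET read-out.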
# [3] = target: Tumor necrosis factor (Homo sapiens) (UniProt P01375); assay: qHTS assay to identify small molecules that stimulate Tumor Necrosis Factor-alpha (TNF-alpha) secretion (AID 651757; active means well fitted curve in the direction sought with a large enough effect in the signal ratio; the % refers to the signal ratio; further: potency means the concentration at half of the fitted maximal effect)
# Tumor necrosis factor (Homo sapiens), sequence (P01375 whole entry, looked up): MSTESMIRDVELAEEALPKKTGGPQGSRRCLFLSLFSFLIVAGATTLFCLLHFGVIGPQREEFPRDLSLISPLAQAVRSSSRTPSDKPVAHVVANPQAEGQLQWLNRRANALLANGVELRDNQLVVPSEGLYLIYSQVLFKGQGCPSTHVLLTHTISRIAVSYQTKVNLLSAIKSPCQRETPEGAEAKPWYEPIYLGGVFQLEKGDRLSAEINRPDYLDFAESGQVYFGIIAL
# In short: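 THP-1 cells, 3000/well; compound 17 hrs, 37 C; add cryptate/XL665 anti-TNF-alpha antibody pair; 3 hr RT; TR-FRET (HTRF) read of secreted TNF-alpha. Quantitative HTS format.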
# [4] = qHTS assay for environmental chemicals that activate the Aryl hydrocarbon Receptor (AhR) signaling pathway (AID 651777); conditions: 1A2-DRE human hepatoma cells, luciferase, 24 h; activation: stronger effect = higher value; further: nearly all actives have a fitted effect of over 15% in size
# In short: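 Human hepatoma 1A2-DRE cells, stably carrying a dioxin response element and CYP1A2 promoter driving luciferase, were exposed to compounds for 24 hr at 37 C and 5% CO2. Luciferase signal was then read after 30 min One-Glo at room temperature.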
# [5] = target: Peroxisome proliferator-activated receptor alpha (Homo sapiens) (UniProt Q07869); assay: qHTS assay for small molecule agonists of the peroxisome proliferator-activated receptor alpha (PPARalpha) signaling pathway (AID 651778); conditions: PathHunter PPARalpha complementation, chemiluminescence, 6 h; stronger effect = higher value
# Peroxisome proliferator-activated receptor alpha (Homo sapiens), sequence (Q07869 whole entry, looked up, the tested form may be a part): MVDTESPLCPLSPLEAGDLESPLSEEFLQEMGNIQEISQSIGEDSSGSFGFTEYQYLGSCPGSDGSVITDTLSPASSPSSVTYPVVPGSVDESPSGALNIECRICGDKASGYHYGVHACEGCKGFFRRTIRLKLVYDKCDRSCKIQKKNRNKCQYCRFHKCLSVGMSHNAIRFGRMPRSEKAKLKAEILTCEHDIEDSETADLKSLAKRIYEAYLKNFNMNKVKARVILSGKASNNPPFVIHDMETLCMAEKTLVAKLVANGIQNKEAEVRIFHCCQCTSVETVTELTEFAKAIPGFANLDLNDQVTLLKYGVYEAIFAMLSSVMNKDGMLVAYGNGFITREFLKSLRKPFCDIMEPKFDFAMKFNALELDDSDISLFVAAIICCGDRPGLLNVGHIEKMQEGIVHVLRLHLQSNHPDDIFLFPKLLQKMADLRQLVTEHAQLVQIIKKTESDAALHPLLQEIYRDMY
# In short: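 Enzyme-fragment complementation assay in which ligand-bound PPARalpha translocates and forms an active enzyme that generates chemiluminescence. Cells were plated overnight, exposed to compound for 6 hr at 37 C, and then given detection reagent for 60 min at room temperature.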
# [6] = qHTS assay for small molecule agonists of the antioxidant response element (ARE) signaling pathway (AID 651741; active means well fitted activation curve with a large enough effect in the signal ratio; the % refers to the signal ratio; further: potency means the concentration at half of the fitted maximal effect)
# In short: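 HepG2 ARE-bla reporter cells, 2,000/well; 5 h settle at 37 C/5% CO2; compound pin transfer (23 nL, DMSO); 16 h at 37 C; LiveBLAzer B/G FRET substrate, 2 h RT; fluorescence intensity read.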
# [7] = qHTS assay for small molecule disruptors of the mitochondrial membrane potential - 1 hr assay (AID 651754; calls by dose curve; further: nearly all actives have a fitted effect of over 35% in size; further: potency means the concentration at half of the fitted maximal effect)
# In short: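 Read-out: dye fluorescence at 490 nm ex/535 nm em (monomers) and 540 nm ex/590 nm em (aggregates) in HepG2 cells. Compound exposure 1 hr at 37C, followed by 30 min dye loading.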
# [8] = qHTS assay for small molecule disruptors of the mitochondrial membrane potential - 5 hr assay (AID 651755; calls by dose curve; further: nearly all actives have a fitted effect of over 40% in size; further: potency means the concentration at half of the fitted maximal effect)
# In short: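 Read-out: ratiometric Mito-MPS fluorescence, green monomer (ex 490/em 535) vs red mitochondrial aggregate (ex 540/em 590). HepG2 cells treated 5 hr at 37C before 30 min dye loading.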
# [9] = qHTS of Nrf2 Activators: LOPAC Validation (AID 624149)
# In short: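 AREc32_Fluc cells, 1000/well, OPTI-MEM + 5% FBS, o/n 37 deg C 5% CO2; compound pin-transfer, 24 hr 37 deg C; Steady-Glo 30 min RT, luminescence read.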
# [10] = target: Nuclear receptor ROR-gamma (Homo sapiens) (UniProt P51449); assay: qHTS assay for small molecule antagonists of the retinoid-related orphan receptor gamma (ROR-gamma) signaling pathway (AID 651802);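 further: CHO cells with doxycycline-induced ROR-gamma expression; luciferase reporter luminescence driven by ROR response element; nearly all actives have a fitted effect of over 60% in size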
# Nuclear receptor ROR-gamma (Homo sapiens), sequence (P51449 whole entry, looked up): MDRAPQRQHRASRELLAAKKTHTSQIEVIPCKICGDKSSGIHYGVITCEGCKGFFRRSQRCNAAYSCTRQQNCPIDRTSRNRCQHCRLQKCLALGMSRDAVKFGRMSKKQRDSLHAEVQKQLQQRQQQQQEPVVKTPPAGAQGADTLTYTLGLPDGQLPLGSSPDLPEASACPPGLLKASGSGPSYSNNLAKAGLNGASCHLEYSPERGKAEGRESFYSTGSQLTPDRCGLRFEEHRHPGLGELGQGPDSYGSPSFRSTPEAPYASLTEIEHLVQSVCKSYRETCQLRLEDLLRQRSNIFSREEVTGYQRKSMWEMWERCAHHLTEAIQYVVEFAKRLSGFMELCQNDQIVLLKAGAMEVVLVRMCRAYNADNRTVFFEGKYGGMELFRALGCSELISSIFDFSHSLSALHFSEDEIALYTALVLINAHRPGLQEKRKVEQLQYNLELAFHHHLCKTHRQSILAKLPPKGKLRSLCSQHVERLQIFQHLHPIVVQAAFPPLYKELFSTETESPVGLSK
# In short: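 Luciferase read-out: ONE-Glo luminescence after 30 min at room temperature, following 16hr doxycycline induction at 37C, 5% CO2 of CHO cells with TET-inducible ROR and RORE-LUC reporter; decreased luminescence = reduced reporter activity.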
# [11] = target: Tyrosine-protein kinase Yes (Homo sapiens) (UniProt P07947); assay: qHTS for small molecule inhibitors of Yes1 kinase: Primary Screen (AID 686947); further: nearly all actives have a fitted effect of over 60% in size; further: potency means the concentration at half of the fitted maximal effect
# Tyrosine-protein kinase Yes (Homo sapiens), sequence (P07947 whole entry, looked up): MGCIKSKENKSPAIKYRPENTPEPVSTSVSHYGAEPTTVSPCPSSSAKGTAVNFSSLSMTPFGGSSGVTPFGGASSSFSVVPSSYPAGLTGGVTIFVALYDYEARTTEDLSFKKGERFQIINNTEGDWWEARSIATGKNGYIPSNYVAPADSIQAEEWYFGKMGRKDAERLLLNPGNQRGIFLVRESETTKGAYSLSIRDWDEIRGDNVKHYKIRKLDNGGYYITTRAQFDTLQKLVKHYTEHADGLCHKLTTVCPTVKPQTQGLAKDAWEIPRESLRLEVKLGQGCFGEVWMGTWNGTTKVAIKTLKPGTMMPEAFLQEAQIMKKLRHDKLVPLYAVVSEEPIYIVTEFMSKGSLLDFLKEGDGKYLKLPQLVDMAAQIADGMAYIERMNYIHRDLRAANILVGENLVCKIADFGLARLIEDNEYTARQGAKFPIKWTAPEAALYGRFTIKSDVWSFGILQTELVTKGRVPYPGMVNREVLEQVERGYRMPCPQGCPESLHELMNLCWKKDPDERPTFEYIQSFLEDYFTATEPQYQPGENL
# In short: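 In this qHTS format, inhibition is expressed relative to DMSO controls with enzyme (maximum) and without enzyme (minimum). The 60 min room-temperature reaction uses 0.1 mM ATP, with ADP detected by luminescence.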
# [12] = Cytotoxicity counterscreen for NFkB agonists and antagonists (AID 624476);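 further: cells exposed to compound for 48 hours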; further: potency means the concentration at half of the fitted maximal effect
# [13] = qHTS Assay for Identification of Small Molecule Agonists for NFkB Signaling Pathway. (AID 624478);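 further: compounds tested together with TNF alpha at its EC50 of 10 pM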
# In short: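 Read-out: 460/530 nm emission at 405 nm excitation after 2 h LiveBLAzer loading; ME-180 NFkB-bla reporter cells exposed 5 h at 37 C to compounds with 10 pM TNF alpha final.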
# [14] = qHTS Assay for Identification of Small Molecule Antagonists for NFkB Signaling Pathway. (AID 624479; calls by dose curve;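 further: pathway stimulated with TNF alpha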; further: potency means the concentration at half of the fitted maximal effect)
# [15] = Cell Proliferation Assay against the TMD8 Cell Line (AID 651645); conditions: TMD8 DLBCL cell line proliferation/viability; at 46.1 µM (top of the series) unless noted;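 further: cells exposed to compound for 48 h before reading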
# In short: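 Viability by CellTiter-Glo after 48 h compound exposure of 500 log-phase TMD8 cells per well (RPMI, 5% FBS). Percent activity scaled between DMSO (100%) and 9.2 uM final bortezomib (0%).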
# [16] = Cell Proliferation Assay against the HBL1 Cell Line (AID 651646); conditions: HBL1 DLBCL cells; at 46.1 µM (top of the series) unless noted;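 further: cells exposed to compound for 48 h before reading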
# In short: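 HBL1, 500 cells/well, RPMI no phenol red + 5% FBS; cpd pinned, 48 h 37C/5% CO2; CellTiter-Glo, 15 min RT, luminescence. % activity: DMSO = 100%, bortezomib 9.2 uM final = 0%.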
# [17] = Cell Proliferation Assay against the TMD8 Cell Line (Caspase readout at 8 hrs) (AID 651713); further: potency means the concentration at half of the fitted maximal effect
# In short: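 Apoptosis readout: caspase 3/7 luminescence (Caspase-Glo), 15 min RT. Cells: TMD8, 500/well, RPMI + 5% FBS, no phenol red. Exposure 8 h, 37C. % activity vs DMSO = 0, bortezomib 9.2 uM final = 100.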
# [18] = Cell Proliferation Assay against the TMD8 Cell Line (Caspase readout at 16 hrs) (AID 651712); further: potency means the concentration at half of the fitted maximal effect
# In short: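 Caspase-Glo luminescence after 16 h compound exposure of TMD8 cells, 37 °C, 5% CO2. Medium: RPMI without phenol red, 5% FBS. Normalisation: DMSO = 0%, bortezomib 9.2 uM final = 100%.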
# [19] = qHTS assay to identify small molecules that stimulate interleukin-8 (IL-8) secretion (AID 651758; active means well fitted activation curve with a large enough effect in the signal ratio; the % refers to the signal ratio)
# In short: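 Compounds are added to THP-1 cells (2000 per well) and left 16 hrs at 37 C. A labeled anti-IL-8 antibody pair is then added, and IL-8 secretion is measured by time-resolved FRET after 1-3 hrs at room temperature.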
# [20] = HTS Assay for Allosteric Antagonists of the Human D2 Dopamine Receptor: Hit Validation in HTRF (AID 624455)
# In short: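 HTRF read-out; cells stably expressing D1 receptor; hits scored for inhibition of D1-mediated response. Primary screen: calcium flux, force-coupled inducible Hek293 Trex D2 line, antagonism vs EC80 dopamine.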
smiles,measurement,setting,value
CCCCC(CC)COC(=O)C(C#N)=C(c1ccccc1)c1ccccc1 (stereo unspecified),activation,[1],-3.23% (inactive)
same,activation,[2],0.0169% (inactive)
same,Potency,[3],inactive
same,activation,[4],0.749% (inactive)
same,max response,[5],-1.78% (inactive)
COc1c2occc2cc2ccc(=O)oc12,Potency,[6],inactive
same,activation,[1],-0.24% (inactive) and -0.96% (inactive)
same,Potency,[7],inactive
same,Potency,[8],inactive
same,Potency,[3],inactive
same,max response,[5],-3.1% (inactive) and -0.368% (inactive)
CNC[C@H](O)c1ccc(O)c(O)c1,outcome,[9],inactive
same,Potency,[6],48.6 µM (active)
same,activation,[1],1.2% (inactive)
same,activation,[4],-0.576% (inactive)
same,max response,[5],-0.497% (inactive)
NS(=O)(=O)c1cc(C(=O)O)c(NCc2ccco2)cc1Cl,Potency,[6],inactive
same,activation,[2],-1.24% (inactive) and -2.58% (inactive)
same,Potency,[7],inactive
same,Potency,[8],inactive
same,Potency,[3],inactive
same,outcome,[10],inactive
same,Potency,[11],inactive
CC(=O)Nc1ccc(O)cc1,Potency,[6],inactive
same,Potency,[3],inactive
same,activation,[4],1.7% (inactive) and -0.186% (inactive)
Cc1ccc(Nc2nccc(N(C)c3ccc4c(C)n(C)nc4c3)n2)cc1S(N)(=O)=O,Potency,[12],inactive
same,outcome,[13],inactive
same,Potency,[14],16.8 µM (active)
same,viability (% of control),[15],13.2%
same,"viability, percent of control",[16],35.9%
same,Potency,[17],inactive
CCOC(=O)C1=C(O)C(=O)N(Cc2ccccc2)C1,Potency,[12],inactive
same,outcome,[13],inactive
same,Potency,[14],inactive
same,viability (% of control),[15],104%
same,"viability, percent of control",[16],107%
same,Potency,[18],inactive
same,Potency,[17],inactive
same,Potency,[11],inactive
CN(C)c1ccc2nc3ccc(=[N+](C)C)cc-3sc2c1,Potency,[1],20 µM (active)
same,Potency,[7],3.76 µM (active)
same,Potency,[8],5.31 µM (active)
same,Potency,[3],10.6 µM (active)
same,activation,[4],-2.65% (inactive)
same,max response,[5],-7.81% (inactive)
CCc1nc(N)nc(N)c1-c1ccc(Cl)cc1,Potency,[3],inactive
same,outcome,[19],inactive
same,activation,[4],1.47% (inactive) and 0.312% (inactive)
same,max response,[5],-1.61% (inactive) and -1.39% (inactive)
O=Nc1c(-c2c(O)[nH]c3cc(Br)ccc23)[nH]c2ccccc12,outcome,[9],inactive
same,outcome,[20],inactive
same,Potency,[11],0.154 µM (active)
CS(=O)(=O)OCCCCOS(C)(=O)=O,activation,[1],1.64% (inactive) and 0.944% (inactive) and -3.49% (inactive)
same,Potency,[7],inactive
same,Potency,[8],inactive
same,Potency,[3],inactive
same,outcome,[19],inactive
same,activation,[4],2.49% (inactive) and 0.0953% (inactive) and 0.509% (inactive)
same,max response,[5],-1.17% (inactive) and -9.71% (inactive) and -0.247% (inactive)
same,outcome,[10],inactive
Cc1ccc(NC(=O)c2ccc(CN3CCN(C)CC3)cc2)cc1Nc1nccc(-c2cccnc2)n1,Potency,[12],inactive
same,outcome,[13],inactive
same,viability (% of control),[15],48.3%
same,"viability, percent of control",[16],38%
Nc1ccc(S(N)(=O)=O)cc1,Potency,[6],inactive
same,activation,[1],-2.72% (inactive)
same,Potency,[7],inactive
same,Potency,[8],inactive
same,Potency,[3],inactive
same,activation,[4],-0.82% (inactive)
same,max response,[5],3.64% (inactive)
Cc1cccc(C#Cc2ccccc2)n1,outcome,[20],inactive
same,Potency,[12],inactive
same,outcome,[13],inactive
same,Potency,[14],inactive
same,viability (% of control),[15],116%
same,"viability, percent of control",[16],102%
same,Potency,[18],inactive
same,Potency,[11],inactive
Cc1nc(Nc2ncc(C(=O)Nc3c(C)cccc3Cl)s2)cc(N2CCN(CCO)CC2)n1,outcome,[13],inactive
same,Potency,[14],16.8 µM (active)
same,viability (% of control),[15],8.11%
same,"viability, percent of control",[16],27.1%
same,Potency,[17],inactive
CC(C)C[C@H](NC(=O)[C@H](Cc1ccccc1)NC(=O)c1cnccn1)B(O)O,Potency,[12],0.0093 µM (active)
same,outcome,[13],inactive
same,Potency,[14],0.0053 µM (active)
same,viability (% of control),[15],1.72%
same,"viability, percent of control",[16],3.27%
same,Potency,[18],0.0026 µM (active)
same,Potency,[17],0.833 µM (active)
same,Potency,[11],inactive
CCN(CCO)CCCC(C)Nc1ccnc2cc(Cl)ccc12 (stereo unspecified),Potency,[12],inactive
same,outcome,[13],inactive
same,Potency,[14],inactive
same,viability (% of control),[15],114%
same,"viability, percent of control",[16],121%
same,Potency,[18],inactive
same,Potency,[17],inactive
same,Potency,[11],inactive

# Reference: PubChem BioAssay (NCATS)
